In the library only some 5.7% were active in any assay of this set; here they are far more common.
DAX1 inh-1 = inhibitors of DAX1 repression of SF-1 activated StAR promoter. HEK293T StAR-luciferase reporter, SF-1/DAX-1 repression relief. AID 652010. 370,000 tested, 1.1% active. inhibition, % at 6.8 µM;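 active means inhibition above the mean over all tested compounds plus 3 SD, cut at about 3.6% in these data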;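 further: higher inhibition means more luminescence from relief of DAX-1 repression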
DAX1 inh-2 = inhibitors of human orphan nuclear receptor DAX1 (NR0B1) | HEK293 Gal4-DAX1 luciferase reporter, luminescence | inhibition, % at 6.75 µM | 340,000 tested, 0.99% active | AID 504766;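 active means inhibition above the mean over all tested compounds plus 3 SD, cut at about 4.2% in these data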;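 further: inhibition shows as a rise in luminescence from relieved DAX1 repression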
hgDAF-12 ag = hgDAF-12 agonism, primary luciferase screen. HEK293 GAL4-hgDAF12 UAS-luciferase reporter, agonist luminescence; normalized to butyrate control. activation, % at 6.8 µM. 370,000 tested, 1.8% active;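 active means activation above a cutoff set at the mean of all screened compounds plus 3 SD, cut at about 10% in these data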
AHR activator = human AHR activation. P35869. AHR-responsive luciferase reporter cells, luminescence. activation, % at 5 µM. 320,000 tested, 2.5% active; in the data active means activation above about 47%
Target sequence (P35869 whole entry, looked up): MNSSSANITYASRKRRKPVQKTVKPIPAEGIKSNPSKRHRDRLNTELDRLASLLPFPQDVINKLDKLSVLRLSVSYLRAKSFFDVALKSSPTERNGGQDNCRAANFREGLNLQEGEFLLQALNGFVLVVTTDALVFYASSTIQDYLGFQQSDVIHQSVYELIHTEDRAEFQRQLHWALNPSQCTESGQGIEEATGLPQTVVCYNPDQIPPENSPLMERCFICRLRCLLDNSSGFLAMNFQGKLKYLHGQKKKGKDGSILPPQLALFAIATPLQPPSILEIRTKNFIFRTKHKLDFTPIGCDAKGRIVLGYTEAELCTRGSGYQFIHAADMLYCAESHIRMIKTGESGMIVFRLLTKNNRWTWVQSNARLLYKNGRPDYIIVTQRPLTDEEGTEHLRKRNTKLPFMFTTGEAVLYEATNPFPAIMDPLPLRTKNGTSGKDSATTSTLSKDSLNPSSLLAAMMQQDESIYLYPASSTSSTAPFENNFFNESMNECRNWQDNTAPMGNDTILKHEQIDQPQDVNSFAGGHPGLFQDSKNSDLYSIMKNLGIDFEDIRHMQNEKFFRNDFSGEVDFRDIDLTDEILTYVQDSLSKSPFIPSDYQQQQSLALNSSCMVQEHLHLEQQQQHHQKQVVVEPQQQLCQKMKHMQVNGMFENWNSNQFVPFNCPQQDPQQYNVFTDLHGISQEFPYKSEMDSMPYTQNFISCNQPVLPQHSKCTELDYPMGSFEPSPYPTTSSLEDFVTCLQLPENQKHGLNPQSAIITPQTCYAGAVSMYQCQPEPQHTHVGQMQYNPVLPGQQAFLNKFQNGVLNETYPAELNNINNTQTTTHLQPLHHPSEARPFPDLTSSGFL
hcDAF-12 act = activates DAF-12 receptor from parasite H. contortus. HEK293 hcDAF-12 lit1-tk-luc reporter, luminescence; 0% DMSO, 100% Δ7-dafachronic acid. activation, % at 6.8 µM. 370,000 tested, 1.4% active. AID 652067;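 active means activation above the mean of all tested compounds plus 3 SD, cut at about 5.5% in these data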
ssDAF-12 act = activators of S. stercoralis DAF-12 nuclear receptor | HEK293 ssDAF-12/GRIP1 lit1-tk-luc reporter, luminescence; % of 3 µM dafachronic acid response | activation, % at 6.8 µM | 370,000 tested, 1% active | AID 652126;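 active means activation above the mean over all tested compounds plus 3 SD, cut at about 0.9% in these data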
hgDAF12 conf = confirmation of H. glycines DAF-12 agonists | AID 743050 | HEK293 GAL4-hgDAF12 luciferase reporter, agonist mode; percent of butyrate response | activation, % at 6.8 µM | 3,300 tested, 80% active | shares compounds with hgDAF-12 ag;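 active means mean activation over triplicate wells above the hit cutoff derived from the earlier primary screen, cut at about 11% in these data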
LXR ag 2 = counter-screen for DAF-12 agonists: agonists of human LXR-beta; shares compounds with hgDAF-12 ag; HEK293 Gal4-LXR luciferase reporter, 24 h; activation, % at 6.8 µM; 3,300 tested, under 10 active; AID 743051;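 active means mean activation of the triplicate above a set limit carried over from the primary screen, none filed active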
Hits are given with their value; – = inactive; · = no result given.

SMILES	DAX1 inh-1	DAX1 inh-2	hgDAF-12 ag	AHR activator	hcDAF-12 act	ssDAF-12 act	hgDAF12 conf	LXR ag 2
CCC(=O)Nc1cccc(-c2ccc(N3CCC(C)CC3)nn2)c1	–	–	18	–	5.8	1.0	13	–
C=CCNC(=S)Nc1cccc2ccccc12	–	–	–	–	–	–	·	·
O=C(/C=C/c1ccc(Br)o1)Nc1nccs1	–	–	14	–	5.8	–	15	–
CCc1ccc(OCC(=O)O/N=C(\N)c2cccnc2)cc1	–	·	–	–	–	–	·	·
CC(C)c1nc2c(s1)CCc1onc(-c3cccc([N+](=O)[O-])c3)c1-2	–	–	–	–	–	–	·	·
Clc1ccc(-c2nnc(-c3ccccc3Cl)o2)cc1	–	–	14	49	–	–	19	–
COCCCN1C(=O)c2ccc(C(=O)NCc3ccccn3)cc2C1=O	–	–	–	–	–	–	·	·
O=C(COC(=O)/C=C/c1ccc(OC(F)F)cc1)Nc1ccc(N2CCOCC2)cc1	–	–	–	–	–	–	·	·
O=[N+]([O-])c1ccc(O)c(/C=N/Nc2ccccc2Cl)c1	–	–	16	–	–	–	–	–
CCOC(=O)CNc1c(-c2ccccc2)nc2ccc(Cl)cn12	–	–	–	–	–	–	·	·
COc1ccc2cc(C3=CC(=O)CCC3)ccc2c1	–	–	16	·	6.2	–	16	–
Clc1ccccc1-c1nnc(-c2ccccc2Cl)o1	–	–	15	–	–	–	17	–
O=C(CCn1c(=O)c2cccn2c2cccnc21)N1CCN(c2cccc(Cl)c2)CC1	·	–	·	–	·	·	·	·
Cc1ccc(N=Cc2c(O)[nH]c3ccccc23)c([N+](=O)[O-])c1	4.1	–	15	–	–	–	12	–
CC(C)C[C@H](NC(=O)N1CCn2c1nc1ccccc12)C(=O)NCc1ccc2c(c1)OCO2	–	–	–	–	–	–	·	·
CC(=O)Nc1ccc(S(=O)(=O)N2CCC(C(=O)NCc3ccncc3)CC2)cc1	–	–	–	–	–	–	·	·
CCOC(=O)c1ccc(NCc2nc3ccccc3[nH]2)cc1	–	–	15	–	–	–	–	–
C=CCOc1cccc(/C=C/c2nc3ccccc3c(=O)[nH]2)c1	–	–	15	–	–	1.3	16	–
COCCCNC(=O)C[C@H]1C[C@@]2(C(=O)OC)C(=C[C@H](COCc3ccccc3)O[C@@H]2C)N(Cc2ccco2)C1=O	–	·	–	·	–	–	·	·
CCC(=O)c1ccc(OCc2ccc(C(=O)OC)cc2)cc1	–	–	16	–	–	–	15	–
O=C(Nc1ccc(Cl)cc1F)c1ccccc1Br	4.4	–	15	–	–	–	14	–
Cc1occc1C(=O)O/N=C(\N)c1ccccc1	–	·	14	–	–	–	14	–
COC(=O)C1=C(C)N(Cc2ccccc2C(F)(F)F)C(=NCc2ccc(OC)cc2)NC1c1ccc(Cl)cc1 (stereo not drawn)	–	·	–	·	–	–	·	·
CN(C)/C=N/c1nc(-c2ccc3ccccc3c2)cs1	–	5.0	18	–	–	–	12	–
C=CCNc1nc(-c2ccc(Cl)cc2)cs1	–	–	14	–	–	–	15	–
SMILES	DAX1 inh-1	DAX1 inh-2	hgDAF-12 ag	AHR activator	hcDAF-12 act	ssDAF-12 act	hgDAF12 conf	LXR ag 2
COc1cc(/C=N/O)ccc1OCc1ccccc1Cl	–	–	14	–	–	–	16	–
CC(=O)Oc1ccccc1-c1nc(/C=C/c2ccccc2)no1	–	–	17	·	6.3	–	18	–
CCCCNc1ncnc2c1cnn2-c1ccccc1	–	–	20	–	–	–	17	–
O=C(CSc1ccccc1)Nc1ccc(-c2nc3ccccc3[nH]2)cc1	–	–	16	–	–	–	13	–
CCCCNC(=O)c1cc(-c2ccc(OC)cc2)on1	–	–	17	–	–	–	16	–
CCCCCCCCS(=O)CCC(=O)O (stereo not drawn)	–	–	–	–	–	–	·	·
N#Cc1ccccc1OCc1nnc(-c2ccccc2Br)o1	–	–	15	–	–	–	11	–
Clc1ccc(CN2C3=NCCCN3c3ccccc32)c(Cl)c1	–	–	–	–	–	–	·	·

From PubChem
